Screening results: PubChem, National Center for Advancing Translational Sciences (NCATS)
Only some compounds are listed: those with a hit (about 6% of all), similar ones and a draw of the others.
D1 antag: antagonists of human D1 dopamine receptor. P21728. HEK293 TREx D1 cells, calcium flux, dopamine EC80; active compounds read low. activity change, negative = inhibition, % at 10 µM. hit rate 3.2% among 360,000; in the data active = activity change below about -30%; also: % is scaled to controls: 0 for no effect and ±100 for the full control effect
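Kinetic fluorescence of a calcium dye serves as the read-out. D1-expressing Hek293 Trex cells, induced overnight at 30 C, are exposed to compound for 180 s before an EC80 dopamine addition, then read 180 s further.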
DRD3 agonist: activates the human D3 dopamine receptor; D3R DiscoveRx beta-arrestin cells, luminescence, 90 min; max activation, %; hit rate 0.58% among 410,000; P35462; in the data active = max activation above about 30%; also: 0% is about no effect
Target sequence (P35462 whole entry, looked up): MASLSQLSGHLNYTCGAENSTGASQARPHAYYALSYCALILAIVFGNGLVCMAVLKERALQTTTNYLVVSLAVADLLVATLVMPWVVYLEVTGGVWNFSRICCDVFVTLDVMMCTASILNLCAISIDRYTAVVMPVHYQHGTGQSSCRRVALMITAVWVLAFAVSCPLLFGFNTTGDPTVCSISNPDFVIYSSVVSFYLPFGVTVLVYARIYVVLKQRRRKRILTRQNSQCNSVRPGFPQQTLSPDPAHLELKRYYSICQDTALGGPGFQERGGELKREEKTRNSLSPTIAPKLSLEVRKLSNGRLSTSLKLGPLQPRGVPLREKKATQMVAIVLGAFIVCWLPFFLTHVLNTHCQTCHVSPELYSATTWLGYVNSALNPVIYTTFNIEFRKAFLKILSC
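Cells at 1500/well, incubated overnight, then treated with pinned compounds (dopamine as control) for 90 min at 37 degrees C. DiscoveRx reagent added for 30 - 60 minutes at room temperature; luminescence read.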
DRD3 antagonist: D3 dopamine receptor (human) antagonism. P35462. D3R cells, DiscoveRx beta-arrestin luminescence, antagonist mode; active compounds read low. max response, negative = inhibition, %. hit rate 2.5% among 360,000. AID 652054; in the data active = max response below about -50%; inconclusive = no clear call, values can overlap the other calls; also: % is scaled to controls: 0 for no effect and ±100 for the full control effect
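Cells expressing the human receptor were seeded at 1500 cells/well, incubated overnight at 37 degrees C in 5% CO2, then exposed to library compounds with dopamine controls for 90 minutes at 37 degrees C before luminescent detection.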
D1 potentiator: enhances dopamine response at the human D1 receptor | HEK293 TREx D1 cells, calcium flux, dopamine EC20 potentiation | AID 504651 | hit rate 0.036% among 360,000 | P21728 | potentiation, % at 10 µM; in the data active = potentiation above about 30%; also: 0% is about no effect
D1 ag: activates the human D1 dopamine receptor; hit rate 1% among 360,000; activation, % at 2 µM; AID 504660; P21728; HEK293 T-REx D1 cells, calcium flux, agonist mode; in the data active = activation above about 30%; also: 0% is about no effect
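Agonism was scored from calcium flux recorded over 180 s (1 read/s) after pintool compound addition, following a 10-cycle baseline. Cells were inducible force-coupled HEK293 TREx D1, plated overnight at 30 C and loaded with no-wash calcium dye.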
The depositor's hits bear a star; ? = inconclusive; . = no result shown; ! = repeats disagree.

SMILES	D1 antag	DRD3 agonist	DRD3 antagonist	D1 potentiator	D1 ag
CSC1=NC(C)(C)CC2(C)Nc3ccccc3N12 (stereo unspecified)	-32*	16	16	1	0
O=[N+]([O-])c1cc(S(=O)(=O)C(F)(F)F)ccc1Sc1nc2ccccc2s1	18	-14	-95*	-5	0
COc1ccc(C2Nc3ccccc3C(=O)N2NC(C)=O)c(OC)c1 (stereo unspecified)	-6	-3	36	0	4
c1ccc2c(c1)CCc1ccccc1C2=C1CCNCC1	.	-14	-85*	.	.
CCN(CC)c1ccc2c(C)c(CN3CCOCC3)c(=O)oc2c1	-1	-6	-75*	8	0
CCCCNc1c(-c2ccc(SC(C)CC)cc2)nc2ccccn12 (stereo unspecified)	12	30*!	52	-1	0
O=C(Nc1ccc(N2CCN(C(=O)c3ccco3)CC2)cc1)c1ccccc1	-56*	-3	13	2	1
CCOc1ccc(CSC(=N)N)cc1	21	-8	-2	-3	25
CC(NC(=O)CCCn1c(=O)c2cccn2c2cccnc21)c1ccccc1 (stereo unspecified)	-5	-9	.	4	0
CCc1ccc(CNC(=O)c2ccc(CSc3nc4ccncc4n3Cc3ccccc3)cc2)cc1	21	-27	.	-7	7
COc1ccc(-n2cc(C(=O)OCc3ccc(Cl)cc3)c3ccccc3c2=O)cc1	7	-16	.	0	3
C[C@@H](C(=O)Nc1ccc2ccccc2c1)[C@@H]1C[C@@]1(C)[C@@H](NC(=O)c1cnccn1)c1ccccc1	-30*	-11	-75*	-1	6
CC1CCN(S(=O)(=O)c2ccc3c(c2)c(=O)c(C(=O)N2CCCCC2)cn3C)CC1	1	35*	7	-2	-1
CC(C)Cc1ccc(C(C)NC(=O)c2ccc(=O)[nH]c2)cc1 (stereo unspecified)	-16	4	-8	1	49*
Cc1cc2c(s1)c1cnn(Cc3ccc(F)c(F)c3F)c(=O)c1n2C	5	.	.	10	1
COCOCCn1cc(CN2CCS(=O)(=O)N(Cc3ccc(-c4ccc(OC)cc4)cc3)C(C(C)C)C2=O)nn1 (stereo unspecified)	.	-1	23	.	.
Cc1cc(C)cc(NC(=O)/C=C/c2ccc([N+](=O)[O-])s2)c1	6	-2	-1	-3	1
CCC(=O)Nc1cccc(C2=NOC3(C2)C[C@@H](C(N)=O)N(C(=O)COc2ccc(Cl)cc2)C3)c1 (stereo partly specified)	-22	21	3	-5	0
CCOc1ccc(Cl)cc1-c1cc(C(=O)NCC2CCCCC2)[nH]n1	.	-20	?	.	.
CCOc1ccc(-n2c(SCC(N)=O)nc3sc4c(c3c2=O)CCN(C)C4)cc1	-1	-29	-12	2	1
CCC(C)(C)NC(=O)C1CCC(CNS(=O)(=O)c2cccc3nsnc23)CC1 (stereo unspecified)	-40*	-1	12	0	6
OC(COCc1cccs1)CN1CCN(c2cccc(C(F)(F)F)c2)CC1 (stereo unspecified)	15	-5	-55*	1	2
COc1ccc(C)cc1NC(c1nnc(-c2ccccc2)o1)c1ccc(F)cc1Cl (stereo unspecified)	-20	0	.	-5	2
OCCC1CN(Cc2ccc3nonc3c2)CCN1Cc1ccsc1 (stereo unspecified)	-10	-15	-52*	-4	5
CC(C)C(=O)NC(c1ccc([N+](=O)[O-])cc1)c1c(O)ccc2ccccc12 (stereo unspecified)	-32*	-9	13	-7	14
SMILES	D1 antag	DRD3 agonist	DRD3 antagonist	D1 potentiator	D1 ag
O=C(Nc1ccc2nc(-c3ccccc3)[nH]c2c1)c1cccs1	-12	-11	-17	0	1
COc1ccc(-c2cc3nc(C)c(CCC(=O)N4CCN(c5ccccc5)CC4)c(C)n3n2)c(OC)c1	1	7	.	-1	0
O=C(COc1ccc(F)cc1)NCCN1CCCC1	17	-15	-57*	0	1
O=[N+]([O-])c1ccc(O)c(-c2cc(C(F)(F)F)nc(-c3ccccc3)n2)c1	-48*	8	7	-6	36*
COCc1cc(C)nc(SCC(=O)Nc2ccc3c(c2)OCCO3)c1C#N	-31*	-14	-10	-5	7
CC(=O)Nc1ccc(SC[C@H](Cc2ccccc2)N2CCN(CCc3ccccc3)CCC2=O)cc1	-33*	-29	5	-5	7
COc1cccc(C(=O)Nc2nc3c(s2)CN(C)CC3)c1	9	5	-5	-3	99*
Cc1ccc(Cn2ccc(NC(=O)c3cc(-c4ccccc4)on3)n2)cc1	11	-2	-9	-4	10
